Measured values reported in PubChem BioAssay (NCATS).
Results filed as inconclusive are left out. Where a call stands in place of a potency, no number is given. Calls of active or inactive are those of the source. The call rests on the fitted dose curve; in most records, active means well fitted curve in the direction sought with a large enough effect; inconclusive means small, poorly fitted or top-dose-only effect, or another doubt; inactive means no such curve, though single readings can be large; an effect the other way counts as inactive or inconclusive.

What was measured:
[1] = test system: Zika virus NS2B-NS3 protease (unlinked complex); test: Primary screen GU Rhodamine qHTS for Zika virus inhibitors: Unlinked NS2B-NS3 protease assay (AID 1347159); further: nearly all actives have a fitted effect of over 60% in size
Outline: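 Noncovalent NS2B hydrophilic domain–NS3 protease domain complex (25 nM) preincubated 15 min at room temperature with compounds (up to 114 microM) in 10 mM Tris-HCl pH 8.0, 0.01% Tween 20; 1.5 microM Rhodamine110 substrate added, fluorescence change over 15 min fitted to Hill equation.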

[2] = test system: Zika virus NS2B-NS3 protease (linked construct); test: Primary screen NINDS Rhodamine qHTS for Zika virus inhibitors (AID 1347160); details: outcome: dose series up to 57.1 µM unless noted; further: nearly all actives have a fitted effect of over 55% in size
Outline: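 Purified linked NS2B-NS3 protease (NS2B hydrophilic domain joined to NS3 protease by flexible linker), 25 nM in 10 mM Tris-HCl pH 8.0, 0.01% Tween 20. Compounds titrated, 15 min preincubation at room temperature; 1.5 microM Rhodamine110 substrate, FITC fluorescence change over 15 min.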

[3] = test system: Zika virus NS2B-NS3 protease; test: Primary screen GU AMC qHTS for Zika virus inhibitors (AID 1347154); further: nearly all actives have a fitted effect of over 70% in size; further: potency means the concentration at half of the fitted maximal effect
Outline: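 Unlinked Zika NS2B hydrophilic domain/NS3 protease domain noncovalent complex (25 nM final) in 10 mM Tris-HCl pH 8.0, 0.01% Tween 20, with AMC peptide substrate. Fluorescence (ex 340, em 450 nm) change over 15 min, room temperature; percent inhibition fitted to 4-parameter Hill equation.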

[4] = Confirmatory screen NINDS Rhodamine qHTS for Zika virus inhibitors (AID 1347161); further: potency means the concentration at half of the fitted maximal effect; nearly all actives have a fitted effect of over 60% in size
Outline: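 Purified NS2B-NS3 protease with the NS2B hydrophilic domain joined by a flexible linker (25 nM) in 10 mM Tris-HCl pH 8.0, 0.01% Tween 20, preincubated 15 min at RT with compound; Rhodamine110 peptide substrate 1.5 µM; fluorescence change over 15 min; 4-parameter Hill fit.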

| SMILES | Potency [1] | outcome [2] | Potency [3] | Potency [4] |
| --- | --- | --- | --- | --- |
| O=C1NC2CCCCN2C12CCN(CCCN1c3ccccc3CCc3ccc(Cl)cc31)CC2 (stereo unspecified) | inactive | inactive |  |  |
| CN(CC1(C)CCCO1)S(=O)(=O)c1ccc(Cl)c(S(N)(=O)=O)c1 (stereo unspecified) |  | inactive | inactive |  |
| CN1CCC(N(Cc2cccs2)c2ccccc2)CC1 | inactive | inactive | inactive |  |
| COc1cc(NS(=O)(=O)c2ccc(N)cc2)nc(C)n1 |  | inactive | inactive |  |
| CC(C(=O)O)c1ccc(/C=C2\CCCCC2=O)cc1 (stereo unspecified) | inactive | inactive | inactive |  |
| O=[N+]([O-])c1nccn1CO[C@@H](CO)[C@H](O)CO | inactive | inactive |  |  |
| O=C1CC[C@H](C(=O)N2CCCCC2)N1 | inactive | inactive | inactive |  |
| O=C1OC2(c3ccccc31)c1cc(I)c(O)c(I)c1Oc1c2cc(I)c(O)c1I |  |  | 16.1 µM (active) | 17.8 µM (active) |
| CN(C)c1cc2c(Nc3ccc4c(cnn4Cc4ccccc4)c3)ncnc2cn1 |  | inactive |  |  |
| CC(C)(C)c1nnc(NS(=O)(=O)c2ccccc2)s1 | inactive | inactive | inactive |  |
| Brc1ccc([C@H]2CN3CCSC3=N2)cc1 | inactive | inactive |  |  |
| C[C@H](CN1CCCC1)C(=O)c1ccc(C(F)(F)F)cc1 |  | inactive | inactive |  |
| CC(C(O)c1ccccc1)N(C)CCOC(c1ccccc1)c1ccccc1 (stereo unspecified) |  | inactive | inactive |  |
| C[N+]1(CC2COC(c3ccccc3)(c3ccccc3)O2)CCCCC1 (stereo unspecified) |  | inactive [at 33.1 µM] | inactive |  |
| CCC(C(=O)NC(=O)NC(C)=O)c1ccccc1 (stereo unspecified) | inactive | inactive | inactive |  |
| CCCN(CCC)C(=O)C(CCC(=O)OCCCN1CCN(CCOC(=O)Cc2c(C)n(C(=O)c3ccc(Cl)cc3)c3ccc(OC)cc23)CC1)NC(=O)c1ccccc1 (stereo unspecified) |  | inactive | inactive |  |
